Test results published in PubChem BioAssay AID651791 (National Center for Advancing Translational Sciences (NCATS), 2012).
Records with an inconclusive call do not appear. The source made the active and inactive calls. The call rests on the fitted dose curve; in most records, active means well fitted inhibition curve with a large enough effect; inconclusive means small, poorly fitted or top-dose-only effect; inactive means no such curve, though single readings can be large or run the other way.

assay: InCell qHTS Assay for Inhibitors of the mTORC1 Signaling Pathway in MEF (Tsc2-/-, p53-/-) Cells: Hit Validation; settings: phospho-rpS6 immunofluorescence, 24 h; activity change, negative = inhibition: at 38.3 µM (top of the series);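 further: phospho-S6 Ser235/236 signal normalized to propidium iodide cell count per well; nearly all actives have a fitted effect of over 75% in size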
Potency means the concentration at half of the fitted maximal effect.

SMILES	activity change, negative = inhibition	Potency
CCc1cnc2c(c1SCC(=O)NCc1ccc(F)cc1)c(=O)n(C)c(=O)n2C	-100%	–
CCNS(=O)(=O)c1cc(-c2nnc(Nc3cccc(C(F)(F)F)c3)c3ccccc23)ccc1C	-100%	–
Cc1ccc(C2c3c(-c4ccccc4O)n[nH]c3C(=O)N2CCc2ccccc2)cc1 (stereo unspecified)	-100%	–
CCOC(=O)c1c(NC(=O)COc2ccc(OC)cc2)sc(C(=O)N(CC)CC)c1C	-100%	–
Cc1ccc(NC(=O)CSc2ccc(-c3ccccn3)nn2)cc1F	-100%	–
O=C(Nc1ccc2nc(SCC(=O)N3CCCc4ccccc43)sc2c1)c1ccccc1F	-100%	–
Cc1cccc(N(C)S(=O)(=O)c2ccc(-c3cc(C)no3)s2)c1	-9.17%	–
CCCOC(=O)c1c(C)oc2c1cc(NS(=O)(=O)c1ccc(OCC)cc1)c1ccccc12	-15.2%	–
COc1ccc(CCN2C(=O)c3[nH]nc(-c4ccccc4O)c3C2c2cccc(OC)c2)cc1 (stereo unspecified)	-28.2%	–
FC(F)(F)c1cccc(Nc2nc3nonc3nc2Nc2ccc(Cl)cc2)c1	-100%	–
CCOC(=O)Cc1ccc(NC(=O)n2ncc3cc(Cl)ccc32)cc1	-100%	–
C#CC(C)(CC)NC(=O)Cn1nnc(-c2ccc(OCc3c(F)cccc3Cl)cc2)n1 (stereo unspecified)	-100%	–
Cc1cc(NC(=O)c2ccco2)cc(-c2nc3cc(Cl)ccc3o2)c1O	-4.63%	–
CCCC1=Nc2cc(C(=O)NCCOC)ccc2Sc2ccccc21	-100%	–
CCOc1ccc(N(Cc2ccccc2)C(=O)c2nc(S(C)(=O)=O)ncc2Cl)cc1	–	2930 nM (active)
CC1=Nc2cc(C(=O)NC3CCCC3)ccc2Sc2ccc(Br)cc21	-100%	–
